Experiments:
[1] = molecular target: Tyrosine-protein kinase CSK (Homo sapiens) (UniProt P41240); settings: at 1 µM;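 also: each value is an averaged inhibition reading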
[2] = molecular target: T1, Discoidin domain-containing receptor 2 (Homo sapiens) (UniProt Q16832); settings: at 0.1 µM
T1 sequence (whole entry): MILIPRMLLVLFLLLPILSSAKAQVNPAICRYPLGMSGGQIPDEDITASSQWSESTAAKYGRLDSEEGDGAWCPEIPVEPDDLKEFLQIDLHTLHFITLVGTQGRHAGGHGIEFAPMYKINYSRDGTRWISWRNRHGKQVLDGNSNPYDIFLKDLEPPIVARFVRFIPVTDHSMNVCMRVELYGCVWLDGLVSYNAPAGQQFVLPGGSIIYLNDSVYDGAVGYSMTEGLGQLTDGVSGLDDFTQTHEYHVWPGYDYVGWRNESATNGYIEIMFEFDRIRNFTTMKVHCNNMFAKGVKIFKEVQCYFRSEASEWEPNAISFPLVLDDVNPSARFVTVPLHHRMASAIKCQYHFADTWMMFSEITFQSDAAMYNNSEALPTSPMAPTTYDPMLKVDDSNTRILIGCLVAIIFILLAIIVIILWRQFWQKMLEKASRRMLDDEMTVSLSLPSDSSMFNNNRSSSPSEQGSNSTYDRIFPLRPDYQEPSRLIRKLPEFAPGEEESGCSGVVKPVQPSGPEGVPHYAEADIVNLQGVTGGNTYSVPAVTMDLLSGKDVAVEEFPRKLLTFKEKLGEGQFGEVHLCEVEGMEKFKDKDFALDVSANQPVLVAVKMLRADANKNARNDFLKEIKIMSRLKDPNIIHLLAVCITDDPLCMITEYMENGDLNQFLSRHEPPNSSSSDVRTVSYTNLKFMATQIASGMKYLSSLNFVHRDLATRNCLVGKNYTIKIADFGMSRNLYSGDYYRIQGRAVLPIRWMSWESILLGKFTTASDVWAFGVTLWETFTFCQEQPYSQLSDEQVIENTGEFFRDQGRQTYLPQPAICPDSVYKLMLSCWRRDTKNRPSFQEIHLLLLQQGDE

[3] = molecular target: T1, Discoidin domain-containing receptor 2 (Homo sapiens); settings: at 1 µM
[4] = molecular target: Epidermal growth factor receptor (Homo sapiens) (UniProt P00533); settings: at 0.1 µM
[5] = molecular target: Epidermal growth factor receptor (Homo sapiens) (UniProt P00533); settings: at 1 µM
[6] = system: Epidermal growth factor receptor (Homo sapiens), P00533 [L858R]; settings: at 0.1 µM
[7] = system: Epidermal growth factor receptor (Homo sapiens), P00533 [L858R]; settings: at 1 µM
[8] = system: Epidermal growth factor receptor (Homo sapiens), P00533 [L861Q]; settings: at 0.1 µM
[9] = system: Epidermal growth factor receptor (Homo sapiens), P00533 [L861Q]; settings: at 1 µM
[10] = system: Epidermal growth factor receptor (Homo sapiens), P00533 [T790M]; settings: at 0.1 µM
[11] = system: Epidermal growth factor receptor (Homo sapiens), P00533 [T790M]; settings: at 1 µM
[12] = system: Epidermal growth factor receptor (Homo sapiens), P00533 [L858R,T790M]; settings: at 0.1 µM
[13] = system: Epidermal growth factor receptor (Homo sapiens), P00533 [L858R,T790M]; settings: at 1 µM
[14] = molecular target: Ephrin type-A receptor 2 (Homo sapiens) (UniProt P29317); settings: at 0.1 µM
[15] = molecular target: Ephrin type-A receptor 2 (Homo sapiens) (UniProt P29317); settings: at 1 µM
[16] = molecular target: T2, Ephrin type-A receptor 3 (Homo sapiens) (UniProt P29320); settings: at 0.1 µM
T2 sequence (whole entry): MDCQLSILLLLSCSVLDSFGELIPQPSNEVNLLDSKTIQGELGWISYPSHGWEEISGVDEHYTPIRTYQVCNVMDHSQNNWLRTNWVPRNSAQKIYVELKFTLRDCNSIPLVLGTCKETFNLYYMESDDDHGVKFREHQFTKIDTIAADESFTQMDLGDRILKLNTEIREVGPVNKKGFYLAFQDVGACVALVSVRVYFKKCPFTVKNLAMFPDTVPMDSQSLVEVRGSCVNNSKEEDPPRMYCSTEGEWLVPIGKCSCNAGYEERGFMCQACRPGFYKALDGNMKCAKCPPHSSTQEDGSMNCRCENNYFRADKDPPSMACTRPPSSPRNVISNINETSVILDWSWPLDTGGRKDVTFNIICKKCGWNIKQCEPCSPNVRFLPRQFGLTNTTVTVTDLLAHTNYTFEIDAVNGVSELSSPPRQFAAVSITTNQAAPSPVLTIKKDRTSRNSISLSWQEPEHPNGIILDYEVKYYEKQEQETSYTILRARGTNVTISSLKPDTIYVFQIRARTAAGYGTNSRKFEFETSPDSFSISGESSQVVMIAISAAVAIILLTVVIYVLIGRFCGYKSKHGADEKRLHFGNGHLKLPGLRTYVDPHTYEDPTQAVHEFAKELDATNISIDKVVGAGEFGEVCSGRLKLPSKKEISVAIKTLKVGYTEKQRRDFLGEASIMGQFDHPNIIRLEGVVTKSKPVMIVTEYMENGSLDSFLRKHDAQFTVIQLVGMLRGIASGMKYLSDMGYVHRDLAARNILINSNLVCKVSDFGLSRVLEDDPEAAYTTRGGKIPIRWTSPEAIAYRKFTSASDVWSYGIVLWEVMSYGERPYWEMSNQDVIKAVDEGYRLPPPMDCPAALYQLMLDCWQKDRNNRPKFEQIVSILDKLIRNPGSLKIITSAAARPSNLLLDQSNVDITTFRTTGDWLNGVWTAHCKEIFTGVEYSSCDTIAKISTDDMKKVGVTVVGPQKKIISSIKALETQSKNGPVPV

[17] = molecular target: T2, Ephrin type-A receptor 3 (Homo sapiens); settings: at 1 µM
[18] = molecular target: Ephrin type-A receptor 4 (Homo sapiens) (UniProt P54764); settings: at 0.1 µM
[19] = molecular target: Ephrin type-A receptor 4 (Homo sapiens) (UniProt P54764); settings: at 1 µM
[20] = molecular target: T3, Ephrin type-B receptor 2 (Homo sapiens) (UniProt P29323); settings: at 0.1 µM;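 also: reported as mean inhibition of EPHB2, from the GSK PKIS dataset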
T3 sequence (whole entry): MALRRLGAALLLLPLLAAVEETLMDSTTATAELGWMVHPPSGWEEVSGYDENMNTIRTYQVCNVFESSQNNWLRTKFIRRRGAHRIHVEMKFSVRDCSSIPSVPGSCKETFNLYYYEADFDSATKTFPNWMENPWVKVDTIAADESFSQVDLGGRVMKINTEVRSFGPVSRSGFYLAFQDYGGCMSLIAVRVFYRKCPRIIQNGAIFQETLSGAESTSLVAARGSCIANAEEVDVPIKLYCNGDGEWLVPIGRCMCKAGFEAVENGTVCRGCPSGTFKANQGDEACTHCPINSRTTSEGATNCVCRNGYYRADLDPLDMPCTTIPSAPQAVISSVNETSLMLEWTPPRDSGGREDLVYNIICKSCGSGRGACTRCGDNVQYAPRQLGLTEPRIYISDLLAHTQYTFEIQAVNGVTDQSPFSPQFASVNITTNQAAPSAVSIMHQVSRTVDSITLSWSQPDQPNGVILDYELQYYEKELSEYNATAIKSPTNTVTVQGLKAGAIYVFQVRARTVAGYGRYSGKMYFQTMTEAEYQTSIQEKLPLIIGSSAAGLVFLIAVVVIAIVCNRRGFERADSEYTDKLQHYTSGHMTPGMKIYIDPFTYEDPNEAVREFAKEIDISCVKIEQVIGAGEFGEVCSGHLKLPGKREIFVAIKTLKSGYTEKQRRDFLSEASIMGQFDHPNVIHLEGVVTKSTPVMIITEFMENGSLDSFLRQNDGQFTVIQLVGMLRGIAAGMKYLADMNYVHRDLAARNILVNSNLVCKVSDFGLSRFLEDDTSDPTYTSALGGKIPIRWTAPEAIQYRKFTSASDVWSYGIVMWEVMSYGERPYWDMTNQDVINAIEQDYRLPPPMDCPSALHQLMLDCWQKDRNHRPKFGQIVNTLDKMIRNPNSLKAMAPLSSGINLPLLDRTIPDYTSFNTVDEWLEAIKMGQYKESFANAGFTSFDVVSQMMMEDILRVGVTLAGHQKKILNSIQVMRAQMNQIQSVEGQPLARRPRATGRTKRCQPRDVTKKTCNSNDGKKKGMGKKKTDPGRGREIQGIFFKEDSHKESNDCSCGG

Sequence of Epidermal growth factor receptor (Homo sapiens), P00533 [L861Q] (P00533 whole entry L861Q): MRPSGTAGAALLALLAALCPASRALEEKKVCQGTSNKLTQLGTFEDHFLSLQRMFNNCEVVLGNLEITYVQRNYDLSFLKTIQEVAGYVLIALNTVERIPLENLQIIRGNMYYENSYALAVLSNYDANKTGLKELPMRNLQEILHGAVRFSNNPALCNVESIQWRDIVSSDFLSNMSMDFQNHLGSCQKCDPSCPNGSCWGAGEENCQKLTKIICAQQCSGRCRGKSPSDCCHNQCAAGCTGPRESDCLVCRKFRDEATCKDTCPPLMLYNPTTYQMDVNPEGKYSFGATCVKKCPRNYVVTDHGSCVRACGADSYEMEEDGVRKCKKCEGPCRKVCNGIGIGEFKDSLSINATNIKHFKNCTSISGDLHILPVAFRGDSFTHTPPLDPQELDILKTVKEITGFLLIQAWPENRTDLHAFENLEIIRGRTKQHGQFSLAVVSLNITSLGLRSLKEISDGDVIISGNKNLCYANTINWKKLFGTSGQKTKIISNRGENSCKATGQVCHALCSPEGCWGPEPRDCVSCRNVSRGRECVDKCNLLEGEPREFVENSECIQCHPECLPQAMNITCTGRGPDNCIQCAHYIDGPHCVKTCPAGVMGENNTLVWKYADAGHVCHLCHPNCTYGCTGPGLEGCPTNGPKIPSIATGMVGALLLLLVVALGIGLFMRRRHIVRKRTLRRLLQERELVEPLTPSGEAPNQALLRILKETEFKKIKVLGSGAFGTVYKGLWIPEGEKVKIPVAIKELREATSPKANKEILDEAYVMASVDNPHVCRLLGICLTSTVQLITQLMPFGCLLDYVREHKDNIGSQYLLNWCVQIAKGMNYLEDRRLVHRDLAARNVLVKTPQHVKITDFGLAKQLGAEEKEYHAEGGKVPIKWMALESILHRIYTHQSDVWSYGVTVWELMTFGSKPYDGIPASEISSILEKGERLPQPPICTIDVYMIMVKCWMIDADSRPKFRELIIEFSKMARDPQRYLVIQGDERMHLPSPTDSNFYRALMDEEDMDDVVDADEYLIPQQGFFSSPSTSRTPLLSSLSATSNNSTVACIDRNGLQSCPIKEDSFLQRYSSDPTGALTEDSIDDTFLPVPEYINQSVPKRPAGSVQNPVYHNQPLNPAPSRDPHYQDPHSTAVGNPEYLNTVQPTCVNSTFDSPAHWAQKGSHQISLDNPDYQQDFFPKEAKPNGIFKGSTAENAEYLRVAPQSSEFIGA
Sequence of Epidermal growth factor receptor (Homo sapiens), P00533 [L858R] (P00533 whole entry L858R): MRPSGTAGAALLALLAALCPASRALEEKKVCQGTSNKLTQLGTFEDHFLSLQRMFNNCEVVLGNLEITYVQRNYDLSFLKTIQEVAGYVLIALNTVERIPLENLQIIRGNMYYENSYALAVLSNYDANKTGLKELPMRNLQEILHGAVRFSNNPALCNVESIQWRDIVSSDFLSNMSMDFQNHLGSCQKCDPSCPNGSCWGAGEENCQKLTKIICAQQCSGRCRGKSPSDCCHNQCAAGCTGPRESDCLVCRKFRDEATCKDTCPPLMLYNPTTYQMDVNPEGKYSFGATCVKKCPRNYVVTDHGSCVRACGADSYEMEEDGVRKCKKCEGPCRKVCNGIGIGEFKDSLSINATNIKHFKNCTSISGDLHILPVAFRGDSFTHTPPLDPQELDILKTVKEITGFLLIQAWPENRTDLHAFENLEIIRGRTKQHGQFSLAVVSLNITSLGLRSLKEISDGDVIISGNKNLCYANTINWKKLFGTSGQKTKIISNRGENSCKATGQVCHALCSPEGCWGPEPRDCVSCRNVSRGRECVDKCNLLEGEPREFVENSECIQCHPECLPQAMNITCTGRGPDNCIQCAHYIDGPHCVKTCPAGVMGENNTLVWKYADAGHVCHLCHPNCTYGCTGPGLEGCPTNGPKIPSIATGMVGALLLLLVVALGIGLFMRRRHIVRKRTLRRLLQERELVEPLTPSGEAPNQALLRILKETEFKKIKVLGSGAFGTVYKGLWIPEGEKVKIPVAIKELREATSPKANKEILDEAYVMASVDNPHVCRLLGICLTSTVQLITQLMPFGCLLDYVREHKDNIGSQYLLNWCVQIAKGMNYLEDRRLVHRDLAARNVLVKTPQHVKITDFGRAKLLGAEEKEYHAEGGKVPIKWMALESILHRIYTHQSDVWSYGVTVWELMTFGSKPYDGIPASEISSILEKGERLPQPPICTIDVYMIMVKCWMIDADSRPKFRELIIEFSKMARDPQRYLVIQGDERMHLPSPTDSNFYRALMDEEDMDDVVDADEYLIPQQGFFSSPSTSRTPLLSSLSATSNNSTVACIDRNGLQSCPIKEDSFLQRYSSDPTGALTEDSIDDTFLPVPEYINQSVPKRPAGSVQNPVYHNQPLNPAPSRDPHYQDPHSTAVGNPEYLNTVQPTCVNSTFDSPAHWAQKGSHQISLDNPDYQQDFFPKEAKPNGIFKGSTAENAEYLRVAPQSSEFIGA
Sequence of Ephrin type-A receptor 2 (Homo sapiens) (P29317 whole entry): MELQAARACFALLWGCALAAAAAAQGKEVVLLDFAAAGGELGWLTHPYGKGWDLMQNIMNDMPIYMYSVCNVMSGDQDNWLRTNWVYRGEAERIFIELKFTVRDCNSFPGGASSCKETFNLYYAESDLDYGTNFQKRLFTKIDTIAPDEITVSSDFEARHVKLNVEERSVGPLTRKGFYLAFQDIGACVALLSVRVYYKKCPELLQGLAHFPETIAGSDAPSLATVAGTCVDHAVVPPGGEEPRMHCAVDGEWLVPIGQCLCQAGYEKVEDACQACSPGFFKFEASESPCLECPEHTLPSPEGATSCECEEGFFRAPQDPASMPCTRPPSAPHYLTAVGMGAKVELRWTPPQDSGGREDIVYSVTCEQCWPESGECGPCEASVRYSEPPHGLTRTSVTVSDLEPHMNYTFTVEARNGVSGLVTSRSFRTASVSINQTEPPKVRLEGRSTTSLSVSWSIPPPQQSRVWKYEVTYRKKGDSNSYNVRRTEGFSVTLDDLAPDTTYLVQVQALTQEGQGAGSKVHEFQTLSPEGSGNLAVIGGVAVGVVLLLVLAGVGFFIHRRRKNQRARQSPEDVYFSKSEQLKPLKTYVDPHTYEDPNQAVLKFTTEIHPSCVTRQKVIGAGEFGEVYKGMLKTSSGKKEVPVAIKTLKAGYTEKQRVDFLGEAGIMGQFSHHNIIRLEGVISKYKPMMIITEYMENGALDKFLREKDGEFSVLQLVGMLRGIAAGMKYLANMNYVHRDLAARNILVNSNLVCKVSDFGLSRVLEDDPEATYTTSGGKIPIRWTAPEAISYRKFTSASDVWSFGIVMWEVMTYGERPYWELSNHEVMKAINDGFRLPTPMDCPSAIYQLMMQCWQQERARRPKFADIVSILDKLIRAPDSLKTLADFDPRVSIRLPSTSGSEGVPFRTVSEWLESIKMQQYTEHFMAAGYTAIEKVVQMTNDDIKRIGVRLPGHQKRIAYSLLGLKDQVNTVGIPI
Sequence of Epidermal growth factor receptor (Homo sapiens) (P00533 whole entry): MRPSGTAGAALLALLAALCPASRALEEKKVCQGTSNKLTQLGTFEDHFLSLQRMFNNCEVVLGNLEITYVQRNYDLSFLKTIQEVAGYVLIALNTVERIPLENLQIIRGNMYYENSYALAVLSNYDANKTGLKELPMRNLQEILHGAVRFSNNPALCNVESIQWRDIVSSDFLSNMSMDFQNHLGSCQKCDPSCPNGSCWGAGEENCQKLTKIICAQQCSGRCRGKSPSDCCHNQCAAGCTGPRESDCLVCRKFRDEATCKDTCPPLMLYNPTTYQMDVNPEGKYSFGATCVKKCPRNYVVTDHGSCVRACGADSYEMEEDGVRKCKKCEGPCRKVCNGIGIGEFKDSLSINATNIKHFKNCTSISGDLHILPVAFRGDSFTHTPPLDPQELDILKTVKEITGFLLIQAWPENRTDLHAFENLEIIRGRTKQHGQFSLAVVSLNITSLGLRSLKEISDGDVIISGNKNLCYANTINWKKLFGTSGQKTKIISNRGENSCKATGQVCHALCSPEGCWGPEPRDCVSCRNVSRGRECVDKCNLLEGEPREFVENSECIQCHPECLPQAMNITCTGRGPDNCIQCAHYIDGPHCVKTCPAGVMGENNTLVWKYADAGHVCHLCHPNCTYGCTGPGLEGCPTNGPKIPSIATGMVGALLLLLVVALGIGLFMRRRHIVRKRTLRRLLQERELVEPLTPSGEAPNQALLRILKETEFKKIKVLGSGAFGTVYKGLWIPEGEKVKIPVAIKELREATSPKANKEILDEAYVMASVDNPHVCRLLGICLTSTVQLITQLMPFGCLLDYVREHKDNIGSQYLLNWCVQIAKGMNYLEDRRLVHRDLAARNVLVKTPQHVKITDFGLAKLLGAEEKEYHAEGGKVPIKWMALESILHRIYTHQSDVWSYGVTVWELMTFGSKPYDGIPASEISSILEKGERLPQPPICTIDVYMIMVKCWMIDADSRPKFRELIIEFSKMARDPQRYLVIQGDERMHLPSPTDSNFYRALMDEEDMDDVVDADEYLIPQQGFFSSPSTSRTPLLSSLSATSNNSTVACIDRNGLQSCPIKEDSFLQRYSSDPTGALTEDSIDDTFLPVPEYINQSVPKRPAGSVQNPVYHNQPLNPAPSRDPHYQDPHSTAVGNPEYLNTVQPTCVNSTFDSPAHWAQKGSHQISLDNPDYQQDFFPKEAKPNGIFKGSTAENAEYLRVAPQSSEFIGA
Sequence of Tyrosine-protein kinase CSK (Homo sapiens) (P41240 2-450 limits assumed): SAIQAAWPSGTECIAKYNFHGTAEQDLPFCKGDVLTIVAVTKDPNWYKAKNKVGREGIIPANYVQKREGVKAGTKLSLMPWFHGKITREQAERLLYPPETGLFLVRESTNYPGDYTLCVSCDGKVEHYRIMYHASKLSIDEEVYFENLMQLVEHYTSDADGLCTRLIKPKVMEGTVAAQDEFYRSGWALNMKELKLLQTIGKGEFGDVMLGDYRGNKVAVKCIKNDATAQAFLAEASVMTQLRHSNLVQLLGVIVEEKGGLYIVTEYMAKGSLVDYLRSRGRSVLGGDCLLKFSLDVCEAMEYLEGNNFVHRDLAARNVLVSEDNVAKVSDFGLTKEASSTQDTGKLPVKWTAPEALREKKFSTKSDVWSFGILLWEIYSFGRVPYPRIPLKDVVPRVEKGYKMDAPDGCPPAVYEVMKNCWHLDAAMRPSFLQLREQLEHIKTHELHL

SMILES | inhibition [1] [%] | inhibition [2] [%] | inhibition [3] [%] | inhibition [4] [%] | inhibition [5] [%] | inhibition [6] [%] | inhibition [7] [%] | inhibition [8] [%] | inhibition [9] [%] | inhibition [10] [%] | inhibition [11] [%] | inhibition [12] [%] | inhibition [13] [%] | inhibition [14] [%] | inhibition [15] [%] | inhibition [16] [%] | inhibition [17] [%] | inhibition [18] [%] | inhibition [19] [%] | inhibition [20] [%]
COC(=O)Nc1nc2ccc(Oc3ccc(NC(=O)Nc4cccc(Cl)c4)cc3)cc2[nH]1 | 5.95 | 84.2 | 85.2 | 3.42 | 7.64 | -0.65 | 2.43 | -0.21 | -0.8 | -1.18 | -0.68 | -2.96 | 0.71 | 7.68 | 41.2 | 4.1 | 8.5 | 22.3 | 62.9 | 36.9
CCn1c(-c2nonc2N)nc2c(C#CC(C)(C)O)ncc(OC3CCNCC3)c21 | 1.26 | 0.94 | 1.03 | 1.89 | 3.18 | -0.6 | 2.18 | -0.91 | -0.16 | -0.25 | 1.16 | 1.78 | 0.14 | 1.52 | 0.34 | 1.03 | 3.69 | 4.06 | 6.59 | -2.87
Fc1ccc(-c2nn3ccccc3c2-c2ccncc2)cc1 | 2.22 | 1.72 | 5.54 |  |  |  |  |  |  |  |  |  |  | -1.52 | -1.41 | 3.94 | 5.1 | 5.14 | 11.7 | 5.2
COC(=O)Nc1nc2ccc(S(=O)(=O)c3ccc(NC(=O)Nc4cc(C(F)(F)F)ccc4F)cc3)cc2[nH]1 | -1.83 | 10.3 | 62.7 | 0.69 | 7.04 | -0.69 | 1.58 | 0.81 | 2.11 | 2.47 | 0.19 | 0.89 | -0.68 | 2.49 | 6.48 | 3.46 | 4.35 | 4.8 | 9.4 | 6.82
CC(=O)Nc1cccc(C#Cc2cncnc2Nc2ccc(OCc3cccc(F)c3)c(Cl)c2)c1 | -1.85 | 4.51 | 7.91 |  |  |  |  |  |  |  |  |  |  | 4.33 | 2.42 | 4.65 | 3.23 | 8.19 | 0.69 | 6.52
COc1ccc(-c2cc3c(N)ncnc3o2)cc1 | -0.98 | -0.42 | 0.02 | 0.82 | 2 | 0.82 | -0.02 | -0.61 | -1.15 | -2.23 | -2.06 | -0.41 | -0.81 | -3.93 | -2.53 | -3.56 | -2.59 | -2.85 | 1.4 | -3.46
CN1CCC(n2cnc(-c3ccc(F)cc3)c2-c2ccnc(Nc3ccccc3)n2)CC1 | 6.08 | -0.08 | 0.85 | 9.04 | 46.6 | 37 | 84.8 | 9.58 | 51.3 | 1.19 | 15.5 | 9.65 | 49.1 | 0.44 | 0.04 | 1.78 | 4.18 | 7.5 | 13.3 | 12.9
COc1cc2ncn(-c3cc(OCc4ccccc4C(F)(F)F)c(C(=O)N(C)C)s3)c2cc1OC | 0.02 | 0.21 | -0.91 | 0.21 | 0.03 | -1.55 | -0.64 | -1.32 | -1.92 | -1.33 | -1.36 | 0.72 | -1.46 | -1.69 | -2.94 | 2.89 | 1.92 | 2.87 | 4.19 | 0.66

From ChEMBL document CHEMBL1961873, “Compounds: GSK PKIS; Assays: Nanosyn kinase panel” (2012)
